# Shown are actives, neighbours in structure and some others; about 27% of the full set was active somewhere.
# CYP2C9 activ: increases human cytochrome P450 2C9 activity | recombinant CYP2C9, luciferin-H conversion, luminescence; hits give high values; factor 1 = untreated enzyme, 0 = blocked | activation factor at 5 µM | 96,000 tested, 1.4% active | P11712;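 active = activation factor of 2 or more for CYP2C9 at a 5 µM dose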
# CYP2C19 inh: human CYP2C19 inhibition; P33261; 96,000 tested, 21% active; CYP2C19 Supersomes, luciferin-H EGE luminescence, 30 min; inhibition, % at 5 µM;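 active = CYP2C19 inhibition above a set limit at 5 µM in the primary screen, cut at about 50% in these data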
# Target sequence (P33261 whole entry, looked up): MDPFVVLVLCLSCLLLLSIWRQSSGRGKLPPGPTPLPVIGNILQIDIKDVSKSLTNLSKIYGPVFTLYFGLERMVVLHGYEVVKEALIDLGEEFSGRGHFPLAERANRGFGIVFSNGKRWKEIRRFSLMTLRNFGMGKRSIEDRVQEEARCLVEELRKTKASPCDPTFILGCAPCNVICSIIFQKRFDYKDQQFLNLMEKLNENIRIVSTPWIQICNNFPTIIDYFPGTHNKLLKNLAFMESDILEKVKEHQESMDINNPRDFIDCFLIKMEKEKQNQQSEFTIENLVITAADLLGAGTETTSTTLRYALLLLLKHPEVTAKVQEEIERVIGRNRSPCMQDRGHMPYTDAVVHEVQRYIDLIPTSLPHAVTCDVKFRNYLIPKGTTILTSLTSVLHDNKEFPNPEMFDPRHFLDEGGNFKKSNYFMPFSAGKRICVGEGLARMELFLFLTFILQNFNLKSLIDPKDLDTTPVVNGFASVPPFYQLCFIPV
# Pyk2 oligo antag: antagonists of human Pyk2 oligomerization; Q14289; Q293 cells, Pyk2 FERM NanoBiT luminescence; hits give low values; z-score (the deposit names both 25 µM and 10 µM); 99,000 tested, 0.83% active; AID 1347419;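 active = Z-score of -3 or lower, scaled per plate to the spread of control and sample wells; inactive = z-score above -3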;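 note: negative z-score means lost luminescence so less FERM oligomerization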
# CYP2C19 act: activators of human cytochrome P450 2C19; 96,000 tested, under 10 active; recombinant CYP2C19, luciferin-H EGE luminescence; hits give high values; 0 = fully inhibited enzyme, 1 = untreated enzyme; activation factor at 5 µM; AID 1025; P33261;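 active = activation factor of at least 2 at 5 µM in the primary screen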
# CYP2C9 inhib: inhibitors of human CYP2C9; P11712; CYP2C9 Supersomes, luciferin-H conversion, luminescence; inhibition, % at 5 µM; 96,000 tested, 20% active; AID 777;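 active = blocking of liver enzyme CYP2C9 beyond about 50% at 5 µM, limit read from the data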
# Cav3 T inh: human Cav3.2 channel inhibition, primary screen | O95180 | Cav3.2-expressing cells, Fluo-4 calcium fluorescence FDSS; hits give low values | B-score at 10 µM | 100,000 tested, 4% active | AID 449739;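 active = single-dose well whose peak fluorescence ratio is a statistical outlier from its plate by either plate-standardised score or position-corrected B-score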
# A number is an active result; n = inactive; x = not tested or not shown.
SMILES,CYP2C9 activ,CYP2C19 inh,Pyk2 oligo antag,CYP2C19 act,CYP2C9 inhib,Cav3 T inh
O=C(c1cc(C2CC2)on1)N1CCN(c2ccc(F)cc2)CC1,n,83.4,x,n,n,n
COC(=O)C(NNc1ccccc1C)(NC(=O)c1ccc(F)cc1)C(F)(F)F (stereo not drawn),n,79,n,n,54,-4.9
Cc1ccccc1OC1C(=O)N(Cc2ccc3c(c2)OCO3)C1c1sccc1C (stereo not drawn),n,74,n,n,82,n
CC(=O)Nc1ccc(OC(F)(F)C(F)C(F)(F)F)c(NC(C)=O)c1 (stereo not drawn),n,n,n,n,n,n
COc1ccccc1-c1c(C(F)(F)F)oc2cc(OC(=O)c3ccccc3[N+](=O)[O-])ccc2c1=O,n,55,n,n,62,n
O=C(CCn1cccc1)Nc1ccccc1F,n,n,n,n,n,n
COc1ccc(C)cc1NC(=O)C(=O)NNC(=O)c1ccco1,n,n,n,n,n,n
Cc1ccc(NC(=O)Cc2ccc(F)cc2)cc1,n,97,n,n,n,n
COc1cccc(C2C=C(c3ccc(Br)s3)Nc3ncnn32)c1OC (stereo not drawn),n,98.1,n,n,83.3,n
CCc1nc(SCC(=O)N2CCC(C)CC2)c2c(=O)n(C)c(=O)n(C)c2n1,x,x,x,x,x,n
CN(CC(=O)NCCC1=CCCCC1)S(=O)(=O)c1ccc2c(c1)CCC(=O)N2,n,n,x,n,n,n
CNc1nc(Cl)nc(NC(C)(C)C)n1,2.7,n,n,n,n,n
COc1ccc(NC(=O)CSc2nnc(-c3ccccn3)n2Cc2ccco2)cc1OC,n,n,n,n,n,n
Cc1cc2nc(C)c(Cc3ccccc3)c(=O)n2[nH]1,2.3,n,n,n,n,x
OC(CNCc1ccco1)Cn1c2ccccc2c2ccccc21 (stereo not drawn),n,65,n,n,n,n
Cc1nn(C(C)(C)C)c(OC(=O)C2CCCC2)c1S(=O)(=O)c1ccccc1,n,n,n,n,n,x
COc1ccccc1-c1cc(C(=O)N2CCN(c3ccccc3OC)CC2)no1,2.7,54.5,n,n,n,n
CS(=O)(=O)N(CC(=O)NCC1CCCO1)Cc1ccc(Cl)cc1 (stereo not drawn),n,78.0,n,n,n,n
Cn1c(SCC(=O)Nc2ccc(NC(=O)c3cccs3)cc2)nnc1-c1ccncc1,x,x,n,x,x,n
CCc1c(C2(O)CCCCC2)[nH]c2ccc(C#N)cc12,x,x,x,x,x,n
C=CCc1cccc(CNc2nc3ccccc3n2CC)c1O,2.1,n,n,n,n,n
O=C(NCc1ccco1)C1CCN(S(=O)(=O)N2CCC3(CC2)OCCO3)CC1,n,n,n,n,84,n
Cc1cc(C)cc(NC(=O)CN(Cc2ccccc2)S(C)(=O)=O)c1,x,x,n,x,x,n
COc1cccc(Cn2c(-c3nonc3N)nc3ccccc32)c1,n,n,n,n,n,n
Cc1cccc2cc(CN(C(=O)c3cnccn3)C3CCCCC3)c(Cl)nc12,n,n,n,n,n,n
SMILES,CYP2C9 activ,CYP2C19 inh,Pyk2 oligo antag,CYP2C19 act,CYP2C9 inhib,Cav3 T inh
CCc1ccc(-c2csc3ncn(CC(=O)N4CCOCC4)c(=O)c23)cc1,n,n,n,n,n,n
CCOc1ccccc1N1Cc2ccccc2C1,n,n,n,n,n,n
O=C(c1cccc(F)c1)N1CCN(C(=O)c2nn3cccnc3c2Cl)CC1,n,58,n,n,n,n
CCCC(=O)Nc1c2c(nn1-c1ccc(C)cc1C)CSC2,n,n,n,n,n,n
CCN1CCN(Cc2cccc(Oc3ccccc3)c2)CC1,n,n,n,n,n,n
O=C(C1CCCN1S(=O)(=O)c1cccc2cccnc12)N1CCn2c1nc1ccccc12 (stereo not drawn),n,n,x,n,58,n
O=C(CNS(=O)(=O)/C=C/c1ccccc1)OCC(=O)N1CCC(Cc2ccccc2)CC1,n,n,n,n,52,n
CCCCN(CCCC)C(=O)c1nsnc1-c1ccccc1O,n,n,n,n,n,n
Cc1c(C(=O)NCCC2=CCCCC2)cccc1[N+](=O)[O-],n,n,n,n,n,n
Cc1cc(C)c(NC(=O)CSc2nnc(-c3ccncc3)n2Cc2ccco2)c(Cl)c1,n,79,n,n,92,n
CCOC(=O)c1cnc(SCC(C)C)nc1N,n,50,n,n,n,n
O=C(CN1C(=O)c2ccccc2C1=O)Nc1nc(-c2cccc([N+](=O)[O-])c2)cs1,n,n,x,n,n,x
Cc1cc(NC(=O)CSc2nc(CC(C)(C)C)nc3c2c(=O)n(C)c(=O)n3C)no1,n,n,x,n,63,n

# High-throughput results deposited in PubChem BioAssay by several laboratories.
